Screens deposited in PubChem by National Center for Advancing Translational Sciences (NCATS).
The entries come from a sample that favours hits as a whole.
Lassa entry inh: inhibitors of Lassa virus binding or cell entry | Lassa virus pseudotype entry inhibition, cell reporter | Potency, µM (top dose mostly 37.9 µM), without a hit: top-dose activity change, negative = inhibition, actives largely listed as inhibitors | 1.2% of 300,000 active | AID 540256; calls by dose curve; tested in HEK293 cells; note: potency is the fitted concentration of half-maximal effect; % is set by controls: 0 for no effect and ±100 for the full control effect; nearly all actives have a fitted effect of over 50% in size
VACV mCherry inh: vaccinia inhibition (mCherry reporter) | Potency, µM (doses to about 36.5 µM), without a hit: top-dose activity change, negative = inhibition, actives largely listed as inhibitors | 0.63% of 310,000 active | Vaccinia virus mCherry reporter infection, fluorescence; calls by dose curve; tested in A549 cells; note: potency is the fitted concentration of half-maximal effect; % is set by controls: 0 for no effect and ±100 for the full control effect; nearly all actives have a fitted effect of over 35% in size
Vaccinia Venus: vaccinia inhibition (Venus reporter) | Vaccinia virus Venus reporter expression, fluorescence | 0.46% of 330,000 active | AID 720580 | Potency, µM (titrated, usually from 36.5 µM), for inactives: at the highest dose activity change, negative = inhibition, most hits filed as inhibitors; calls by dose curve; tested in A549 cells; note: potency is the fitted concentration of half-maximal effect; % is set by controls: 0 for no effect and ±100 for the full control effect; nearly all actives have a fitted effect of over 30% in size
Shiga toxin inh: Shiga toxin inhibition; Vero cells, Shiga toxin protein synthesis inhibition reporter; inhibition, % at 38.7 µM; 9.2% of 290,000 active; AID 2315; in the data active = inhibition mostly above about 28%, no sharp cut-off; inactive = mostly below about 43%; note: 0% is about no effect
Cycloheximide cs: counter-screen for Shiga toxin inhibitors: cycloheximide protein synthesis inhibition; cell reporter, cycloheximide protein synthesis inhibition counterscreen; max response, %; 12% of 300,000 active; AID 2314; in the data active = max response mostly above about 13%, no sharp cut-off; inactive = mostly below about 14%; note: read at 38.3 µM for the half of the compounds with a filed dose; 0% is about no effect
Marburg entry inh: inhibitors of Marburg virus binding or cell entry. 1.8% of 300,000 active. Potency, µM (highest dose often 37.8 µM), for inactives: at the top dose activity change, negative = inhibition, usual class: inhibitors. Marburg virus pseudotyped entry inhibition, cell reporter; calls by dose curve; tested in HEK293 cells; note: potency is the fitted concentration of half-maximal effect; % is set by controls: 0 for no effect and ±100 for the full control effect
Active calls of the source: *; i = inactive; ? = inconclusive; / = no result shown; + = active, no number; [ ] = another dose, or the depositor's remark.

SMILES | Lassa entry inh | VACV mCherry inh | Vaccinia Venus | Shiga toxin inh | Cycloheximide cs | Marburg entry inh
CC(=O)c1ccc(NC(=O)CCn2cccn2)cc1 | -15%[46.1 µM] | -1% | -4% | / | / | /
CCn1c(C)c(C)c2cc(C(=O)Nc3cccc(Cl)c3)ccc21 | -21% | ? | -28% | 37 | 21* | ?
CCOC(=O)N1CCN(C(=O)c2cc3cc(C)ccc3[nH]2)CC1 | / | / | / | -5 | -1 | /
Cc1ccc(Oc2ccc(/C=N/O)cn2)cc1 | 23% | ? | -17% | 91* | 41* | ?
CC(C)Oc1ccc(CNC(=O)c2ccc3c(c2)N(C)CCS3)cc1 | / | ? | -17% | 54* | 35* | /
Cc1c(C(=O)NCCCN2CCCC2=O)oc2ccccc12 | -8% | / | / | 72* | 27* | 14%
COc1ccc(-c2noc(-c3ccc(Cl)cc3)n2)cc1 | ? | -13% | -4% | 48* | 25* | ?
COc1cccc2c1OC1(CCN(C(C)C)CC1)N1N=C(c3cccnc3)CC21 (stereo not given) | ? | -8% | -9% | 90* | 53* | -5%[46.1 µM]
C/C=C/c1ccc(OCCCCn2cncn2)c(OC)c1 | 3% | -11% | -10% | 54* | 34* | -7%
COC(=O)c1ccc(NC(=S)NC2c3ccccc3CC2O)cc1 (stereo not given) | 7% | ? | -13% | 16 | 0 | 13%[46.1 µM]
O=C(Nc1nc(-c2ccccc2)cs1)c1cccnc1 | -20% | ? | -26% | 27 | 18 | -20%
Cc1ccccc1CNC(=O)CN(c1cccc(C)c1C)S(C)(=O)=O | ? | -10% | -10% | / | / | /
O=C(c1ccccc1)c1ccc(Oc2ncccn2)cc1 | -3% | / | / | 197 | 58* | 8%
c1ccc(CNc2ccccn2)cc1 | / | / | / | -6 | 1 | /
COC(=O)C1=C(C(=O)OC)[C@@H]2N(C)c3ccccc3[C@@]23C[C@@H](CO)N(C(=O)c2ccc(Br)cc2)C3=N1 | / | / | / | / | / | -34%[14.2 µM]
CCC(=O)N1CCN(c2ccc(NC(=O)c3ccc4c(c3)OCCO4)cc2)CC1 | ? | -13% | 2% | 36 | 19* | 12%[46.1 µM]
CC1CCC(NC(=O)C2(C)Cc3ccccc3C(=O)N2Cc2ccc(F)cc2)CC1 (stereo not given) | / | -3% | -9% | / | / | 13%[46.1 µM]
CCc1ccc(-c2cc(C)no2)cc1S(=O)(=O)Nc1ccc(Cl)cc1 | -17%[46.1 µM] | -26% | -28% | / | / | /
Cc1ccc(CSC2=Nc3ccccc3C3=NC(CC(=O)NCc4cccs4)C(=O)N23)c(C)c1 (stereo not given) | ? | -14% | -8% | / | / | /
COc1cccc(CCc2nnc(CCC(=O)N(C)C3CC(C)(C)NC(C)(C)C3)o2)c1 | / | / | / | -2 | -1 | /
CC(=O)Nc1ccc(S(=O)(=O)Nc2nc3ccccc3s2)cc1 | 17% | -4% | -11% | -24 | 5 | 19%
Cc1csc(NC(=O)c2ccc3c(c2)OCO3)n1 | 7.1µM* | -8% | 0% | 71* | 31* | ?
COC(=O)C(Cc1ccc(OC(=O)c2ccc(Cl)cc2)cc1)N1Cc2ccccc2C1=O (stereo not given) | 9% | / | -13% | 126* | 44* | ?
CC1CCN(C(=O)c2cc(-c3ccc4c(c3)OCO4)on2)CC1 | ? | -13% | 1% | 41* | 28* | ?
Cc1cc(C)nc(Nc2ccc(Br)cc2C(=O)O)n1 | -7%[46.1 µM] | ? | 2% | -8 | -6 | ?
NS(=O)(=O)c1ccc(NC(=O)c2ccc(-c3ccccc3)cc2)cc1 | 12%[46.1 µM] | -3% | -12% | -9 | -2 | -4%[46.1 µM]
Cc1ccccc1NC(=S)c1nc2ccccc2[nH]1 | 9% | -20% | -12% | + | 42* | ?
CC(=O)Nc1ccc2c(c1)C(=Nc1ccc(C)cc1)c1ccccc1-2 | 29% | -10% | -10% | / | / | -21%
